Rango release inh – qHTS Assay for Inhibitors of RanGTP induced Rango (Ran-regulated importin-beta cargo) - Importin beta complex dissociation; Snurportin-1 (Homo sapiens) + GTP-binding nuclear protein Ran (Homo sapiens) + Importin …; Biochemical FRET Rango-importin beta, RanGTP-induced dissociation; Potency, µM (series often up to 46.1 µM), for the others: top-dose activity change, negative = inhibition; 340,000 compounds, 0.071% hits; AID 540253, 2011; calls by dose curve; further: potency means the concentration at half of the fitted maximal effect; % of control where 0% means no effect; nearly all actives have a fitted effect of over 45% in size
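Rango FRET biosensor (snurportin-1 IBB flanked by N-terminal EYFP and C-terminal CFP10) at 0.1 uM, with 0.25 uM importin beta in PBS, 1mM DTT, 0.02% Tween-20, 0.1% BSA. 0.6 uM Ran, 2mM GTP and 0.2 uM RCC1 were then added for 45 min at room temperature. Inhibition read as loss of FRET rise.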
Rango complex inh – qHTS Assay for Inhibitors of Rango (Ran-regulated importin-beta cargo) - Importin beta complex formation; Importin subunit beta-1 (Homo sapiens), Q14974; Rango CFP/YFP FRET sensor + importin beta, 45 min; Potency, µM (highest dose often 92.2 µM), for the others: at the highest dose inhibition of complex formation; 340,000 compounds, 0.031% hits; AID 540263, 2011; calls by dose curve;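 further: potency means the concentration at half of the fitted maximal effect; 0% = DMSO wells and 100% = buffer wells lacking importin beta; nearly all actives have a fitted effect of over 15% in size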
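Inhibition scored from the CFP 486 nm/YFP 530 nm FRET ratio 45 min after adding 0.125 microM importin beta to 50 nM Rango biosensor preincubated 5 min with compound (room temperature, PBS with DTT, Tween-20, BSA). No-importin wells as positive control.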
GCN5L2 inh – qHTS Assay for Inhibitors of GCN5L2 | GCN5L2 HAT assay, ThioGlo1 CoA-SH fluorescence | Potency, µM (highest dose often 58.9 µM), inactives show top-dose activity change, negative = inhibition, most hits filed as inhibitors | Histone acetyltransferase KAT2A (Homo sapiens), Q92830 | 390,000 compounds, 0.21% hits; further: potency means the concentration at half of the fitted maximal effect; on the % scale 0 is the no-effect control and ±100 the full control effect
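ThioGlo1-coupled HAT assay: 20nM GCN5L2, 70uM acetyl-CoA, 75uM H3(1-25) peptide, pH 7.5. Fluorescence read at 340/540nm at start and after 20 min at room temperature.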
PLK1 PBD block – qHTS for Inhibitors of PLK1-PDB (polo-like kinase 1 - polo-box domain): Primary Screen. Serine/threonine-protein kinase PLK1 (Homo sapiens), P53350. Plk1 PBD binding of FITC phosphopeptide, fluorescence polarization. Potency, µM, inactives show max response, negative = inhibition, hits mostly inhibitors. 360,000 compounds, 2.8% hits. AID 720504, 2013; further: potency means the concentration at half of the fitted maximal effect; series mostly up to about 57 µM; on the % scale 0 is the no-effect control and ±100 the full control effect; nearly all actives have a fitted effect of over 65% in size
VDR inhibitor – Inhibitors of the vitamin D receptor (VDR): qHTS; Vitamin D3 receptor (Homo sapiens), P11473; VDR-SRC2-3 peptide fluorescence polarization, 2 h; Potency, µM, without a hit: max response, negative = inhibition, actives largely listed as inhibitors; 400,000 compounds, 0.93% hits; further: potency means the concentration at half of the fitted maximal effect; on the % scale 0 is the no-effect control and ±100 the full control effect
Target sequence (P11473 whole entry, looked up): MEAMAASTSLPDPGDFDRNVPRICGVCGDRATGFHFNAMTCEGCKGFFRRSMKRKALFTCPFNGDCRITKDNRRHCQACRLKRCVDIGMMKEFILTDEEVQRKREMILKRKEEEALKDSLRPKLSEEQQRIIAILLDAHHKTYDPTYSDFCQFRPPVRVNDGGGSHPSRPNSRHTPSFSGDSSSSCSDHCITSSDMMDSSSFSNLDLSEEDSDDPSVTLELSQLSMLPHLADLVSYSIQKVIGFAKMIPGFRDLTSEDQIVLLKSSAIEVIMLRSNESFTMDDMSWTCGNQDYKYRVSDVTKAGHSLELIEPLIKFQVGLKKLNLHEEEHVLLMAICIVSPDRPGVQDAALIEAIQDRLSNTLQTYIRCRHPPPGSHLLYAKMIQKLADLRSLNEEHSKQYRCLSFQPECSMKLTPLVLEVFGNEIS
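FP read-out; VDR + SRC2-3 coactivator peptide; 23 nl compound by pintool; 2 h RT incubation; reagents held at 4 deg C, protected from light.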
PI5P4Ka inh – qHTS for Inhibitors of phosphatidylinositol 5-phosphate 4-kinase (PI5P4K) | PI5P4Kalpha enzyme, ADP-Glo luminescence, 60 min; hits give low values | Phosphatidylinositol 5-phosphate 4-kinase type-2 alpha (Homo sapiens), P48426 | 330,000 compounds, 1.2% hits | AID 652105, 2013 | max response, %; active means max response of -50% or lower; inconclusive means between -30% and -50%; inactive means -30% or higher; further: value at the top dose of about 77 µM; on the % scale 0 is the no-effect control and ±100 the full control effect
Target sequence (P48426 whole entry, looked up): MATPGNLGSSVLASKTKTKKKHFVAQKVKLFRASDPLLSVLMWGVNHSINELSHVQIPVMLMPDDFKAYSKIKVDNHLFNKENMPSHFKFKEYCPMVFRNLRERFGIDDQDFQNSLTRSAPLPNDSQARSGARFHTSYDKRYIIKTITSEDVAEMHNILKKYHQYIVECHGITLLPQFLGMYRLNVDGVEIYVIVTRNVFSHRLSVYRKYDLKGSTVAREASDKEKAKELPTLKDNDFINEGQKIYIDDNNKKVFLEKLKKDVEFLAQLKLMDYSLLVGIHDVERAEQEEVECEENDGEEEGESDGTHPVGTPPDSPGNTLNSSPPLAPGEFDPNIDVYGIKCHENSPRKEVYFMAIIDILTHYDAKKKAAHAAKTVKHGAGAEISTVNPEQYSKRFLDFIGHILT
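PI5P4Kalpha ADP-Glo assay; 5 microM ATP final; 60 min RT reaction; HEPES pH 7.4/EGTA/CHAPS, 5% DMSO; controls lacking substrate or enzyme; luminescent end-point.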
USP1 UbRho – Inhibitors of USP1/UAF1: Hit Validation in Primary Assay; Ub-Rhodamine cleavage, fluorescence kinetic read; 50 compounds, 50% hits; Potency, µM (highest dose often 114 µM), for inactives: at the top dose activity change, negative = inhibition, most hits filed as inhibitors; shares compounds with VDR inhibitor
VDR confirm – qHTS for Inhibitors of the vitamin D receptor (VDR): Hit Validation in Primary Screen; 840 compounds, 89% hits; Potency, µM, actives largely listed as inhibitors; VDR-coactivator inhibition assay, qHTS confirmation; shares compounds with VDR inhibitor; further: potency means the concentration at half of the fitted maximal effect
VDR FP – qHTS for Inhibitors of the vitamin D receptor (VDR): Hit Validation using a Fluorescein Assay; VDR-coactivator binding, fluorescein fluorescence polarization; Potency, µM (titrated, usually from 57.1 µM), inactives show at the top dose activity change, negative = inhibition, hits mostly inhibitors; AID 602200, 2012; shares compounds with VDR inhibitor; 840 compounds, 48% hits; further: potency means the concentration at half of the fitted maximal effect
VDR bla reporter – qHTS for Inhibitors of the vitamin D receptor (VDR): Hit Validation using a Beta-Lactamase Assay. 840 compounds, 23% hits. VDR beta-lactamase reporter cells, FRET ratio; cells co-treated with VDR agonist LG190178. shares compounds with VDR inhibitor. Potency, µM (highest dose often 46.1 µM), for the others: at the highest dose activity change, negative = inhibition, most hits filed as inhibitors; further: potency means the concentration at half of the fitted maximal effect; on the % scale 0 is the no-effect control and ±100 the full control effect
VDR cytotox – qHTS for Inhibitors of the vitamin D receptor (VDR): Hit Validation using a Cytotoxicity Assay | cytotoxicity counter-screen, cell viability, qHTS | shares compounds with VDR inhibitor | 840 compounds, 18% hits | AID 602204, 2012 | Potency, µM (titrated, usually from 48.3 µM), for inactives: top-dose activity change, negative = cytotoxicity, most hits filed as cytotoxic;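 further: potency means the concentration at half of the fitted maximal effect; plate controls were DMSO for no effect and high-concentration cycloheximide for full effect; nearly all actives have a fitted effect of over 75% in size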
* hit, by the source's call; ? = inconclusive; . = no result given; [ ] = another dose, or the depositor's remark. In the library only some 3.6% were active in any assay of this set; here they are far more common. Unless noted, the call rests on the fitted dose curve; in most records, active means well fitted curve in the direction sought with a large enough effect; inconclusive means small, poorly fitted or top-dose-only effect, or another doubt; inactive means no such curve, though single readings can be large; an effect the other way counts as inactive or inconclusive.

SMILES | Rango release inh | Rango complex inh | GCN5L2 inh | PLK1 PBD block | VDR inhibitor | PI5P4Ka inh | VDR confirm | VDR FP | VDR bla reporter | VDR cytotox | others
CCn1cc(C(=O)N2CCN(c3ccccc3F)CC2)c(=O)c2cc(S(=O)(=O)N(C)C3CCCCC3)ccc21 | . | . | -7.7% | . | 9.2% | . | . | . | . | .
Cc1cc(C)c(NC(=O)CCN2C(=O)c3ccccc3Sc3ncccc32)c(C)c1 | . | . | -14.2% | . | 0.4% | . | . | . | . | .
COc1ccc(N2C(=O)C(Cl)=C(N3CCCC3)C2=O)cc1 | 21.9% | 2.4% | -6.5% | -12.5% | 10.2% | -1.4 | . | . | . | .
Cc1c(NC(=S)N/N=C/c2ccc(O)cc2)c(=O)n(-c2ccccc2)n1C | 0.2% | 3.7% | -3.4% | -3.1% | 6.0% | . | . | . | . | .
COc1cc(/C=C(/C#N)c2nc(-c3cc4ccccc4oc3=O)cs2)ccc1O | . | . | 5.9% | . | -5.6% | . | . | . | . | .
CCOc1ccccc1NC(=O)c1nc(S(=O)(=O)Cc2ccccc2)ncc1Cl | -9.9% | ? | -10.5% | ? | 11.2µM* | 1.7 | 6.7* | 3.16µM* | 6.51µM* | 8.2µM*
CS(=O)(=O)c1ccc(S(=O)CC(=O)OCc2ccccc2)c([N+](=O)[O-])c1 (stereo not drawn) | 5.2% | -2.7% | -3.4% | 2.38µM* | 17.8µM* | -6.8 | 9.47* | 12.6µM* | ? | 20.6µM*
Cc1cc(C)cc(-n2ccn(CC(=O)Nc3ccccc3C(F)(F)F)c(=O)c2=O)c1 | . | . | 3.3% | . | 6.7% | . | . | . | . | .
COc1ccc(S(=O)(=O)NCc2ccc3c(c2)CCN3C(C)=O)cc1OC | . | . | -9.4% | . | -5.0% | . | . | . | . | .
O=C(Nc1ccc(N2CCOCC2)c(S(=O)(=O)Nc2ccc(Cl)cc2)c1)c1cnccn1 | 1.3% | -2.9% | -20.7% | 5.32µM* | 79.4µM* | -25.4 | 16.8* | ? | 18.5% | -11.6%
CCOC(=O)c1c(C)n(-c2ccc(C)cc2)c2ccc(O)c(CN(C)C)c12 | -17.0% | -1.5% | -0.3% | -4.9% | 2.7% | -0.5 | . | . | . | .
COc1cc(N[C@@H](C)CCCN)c2ncccc2c1 | . | . | 10.7%[21.4 µM] | . | 4.6% | . | . | . | . | . | USP1 UbRho=20µM*
O=C(/C(=C/c1ccc(Cl)cc1)c1nc2ccccc2[nH]1)c1cccs1 | 2.0% | -0.1% | -1.9% | -11.4% | 17.8µM* | -4.1 | 9.47* | ? | 6.51µM* | 8.2µM*
COc1ccc(/C=C2/C(=O)ON=C2c2ccccc2)cc1OC | -1.5% | -0.2% | -12.4% | 1.89µM* | 39.8µM* | -59.0* | 21.2* | ? | -2.9% | -7.4%
N[C@H](C(=O)O)[C@H]1C[C@H]1C(=O)O | . | . | -12.3% | . | -2.4% | . | . | . | . | .
CC1(C)CC(=O)C(C(c2ccc(Br)cc2)C2C(=O)CC(C)(C)CC2=O)C(=O)C1 | -3.8% | -4.6% | -5.0% | 18.9µM* | 25.1µM* | 2.9 | 29.9* | 17.8µM* | 23.7% | 8.7%
CCOC(=O)c1ccc(NC(=O)c2nc(S(=O)(=O)Cc3ccccc3)ncc2Cl)cc1 | -9.9% | -3.9% | -6.3% | 11.9µM* | 31.6µM* | -14.7 | 13.4* | ? | 14.6µM* | 13µM*
O=C1OC(NC(=O)c2ccccc2)C(n2cc(CO)nn2)=C1Cl (stereo not drawn) | -8.9% | 4.7% | -5.7% | 9.47µM* | 39.8µM* | ? | ? | ? | 9.9% | 24.4%
CCN(CC)c1ccc(NC(=O)COc2ccccc2C#N)cc1S(=O)(=O)Nc1ccccc1OC | 5.5% | 0.7% | 0.3% | 5.32µM* | 79.4µM* | ? | 9.47* | ? | -0.3% | 16.8%
CCn1c(CSc2nnc(-c3ccncc3)n2CCOC)nc2cc(C(=O)O)ccc21 | -3.8% | 8.3% | -4.2% | -7.3% | 12.6µM* | -3.8 | 21.2* | 21.9% | 4.5% | 18.9%
CCN1CCN(C(c2ccc(C(F)(F)F)cc2)c2ccc3cccnc3c2O)CC1 (stereo not drawn) | -6.1% | 1.9% | 2.1% | 3.77µM* | 25.1µM* | -28.9 | ? | 10µM* | 8.1% | -5.1%
COc1cc(/C=C2\SC(=S)N(NS(=O)(=O)c3ccccc3)C2=O)cc(OC)c1OC | -14.2% | -1.3% | -12.9% | 0.0% | ? | -28.6 | . | . | . | .
CCOC(=O)c1cc(-c2ccccc2)n(CCCC(=O)Nc2cccc(Cl)c2C)c1C | . | . | -2.1% | . | 9.2% | . | . | . | . | .
COC(=O)C1=C(C)N(C)C(=O)NC1c1ccc(O)c(OC)c1 (stereo not drawn) | 5.4% | 0.3% | -2.3% | 4.5% | -9.6% | -0.9 | . | . | . | .
NS(=O)(=O)c1ccc(NC(=O)c2nc(S(=O)(=O)Cc3ccccc3F)ncc2Cl)cc1 | . | . | . | . | . | . | 5.01* | 3.55µM* | ? | 10.7%
CCCN1CCN(CCCNC(=O)c2ccc3c(c2)sc2nc(-c4ccc(C)cc4)cn23)CC1 | . | . | -9.8% | . | 19.5% | . | . | . | . | .
Cc1ccc(NC2=C/C(=N\S(=O)(=O)c3cccs3)c3ccccc3C2=O)c(C)c1 | -20.6% | -1.4% | -12.8% | -21.0% | -14.5% | -22.9 | . | . | . | .
CCOC(=O)C1=NOC2(C1)C(=O)Nc1ccc(OC(F)(F)F)cc12 (stereo not drawn) | . | . | . | 2.8% | . | -1.1 | . | . | . | .

High-throughput results (PubChem BioAssay)
